Source: PubChem BioAssay (NCI)
The panel holds about 79,000 compounds, 15% with a hit somewhere; the sample as a whole holds those more often. Active and inactive are the calls of the source. Rule as the data show it: active = growth inhibition above about 70%; inactive = the rest.

What was measured:
[1] = NCI Yeast Anticancer Drug Screen. Data for the rad52 strain (AID 147);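 also: 0% = growth of vehicle-treated control cultures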; conditions: S. cerevisiae rad52 mutant growth inhibition, stronger effect = higher value
Summary of the method: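 Screen used a yeast mutant impaired in DNA repair. After compound exposure, growth was measured. Values reflect inhibition compared with vehicle-treated cells.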

[2] = NCI Yeast Anticancer Drug Screen. Data for the wt1 strain (AID 149);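 also: 0% = growth of vehicle-treated wt1 cultures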; conditions: S. cerevisiae wt1 strain (SPY 50644) growth inhibition, stronger effect = higher value
Summary of the method: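 Each compound is tested on wt1 yeast and the loss of growth versus vehicle gives the inhibition value.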

[3] = NCI Yeast Anticancer Drug Screen. Data for the rad50EPP+ strain (AID 151);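 also: 0% = growth of vehicle-treated control cultures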; conditions: S. cerevisiae rad50 mutant strain, stronger effect = higher value
Summary of the method: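 Exposing the rad50EPP+ strain to each compound, growth was compared with vehicle-only cultures to give inhibition.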

[4] = NCI Yeast Anticancer Drug Screen. Data for the mgt1 strain (AID 153); conditions: S. cerevisiae mgt1 mutant growth inhibition, stronger effect = higher value
Summary of the method: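 Genetically defined yeast (mgt1) treated with compound; inhibition of growth expressed against vehicle-treated controls.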

[5] = NCI Yeast Anticancer Drug Screen. Data for the rad50 strain (AID 155);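 also: 0% = growth of vehicle-only cultures of the same strain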; conditions: S. cerevisiae rad50 strain growth inhibition, stronger effect = higher value
Summary of the method: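 Vehicle-treated cultures provide the reference for the growth inhibition reported for compound-exposed, repair-deficient yeast.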

[6] = NCI Yeast Anticancer Drug Screen. Data for the mec2-1 strain (AID 157); conditions: S. cerevisiae mec2-1 strain, stronger effect = higher value
Summary of the method: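 Readout is yeast growth inhibition, normalised to vehicle-treated controls, in the mec2-1 strain exposed to compound.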

[7] = NCI Yeast Anticancer Drug Screen. Data for the rad14 strain (AID 159);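 also: 0% = growth of vehicle-treated control cultures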; conditions: S. cerevisiae rad14 strain growth inhibition, stronger effect = higher value
Summary of the method: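 Inhibition of growth is reported for a repair-deficient yeast mutant following compound treatment, calculated relative to cultures that received vehicle.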

[8] = NCI Yeast Anticancer Drug Screen. Data for the sgs1 mgt1 strain (AID 161);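 also: 0% = growth of cultures given vehicle only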; conditions: S. cerevisiae sgs1 mgt1 strain, stronger effect = higher value
Summary of the method: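 Yeast cells carrying a defined DNA-repair defect were exposed to test compounds. Growth inhibition was measured relative to vehicle-treated controls.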

[9] = NCI Yeast Anticancer Drug Screen. Data for the CLN2oe strain (AID 163);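 also: 0% = growth of vehicle-only control cultures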; conditions: S. cerevisiae CLN2oe strain, stronger effect = higher value
Summary of the method: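 Values reflect how much compound exposure reduced yeast growth, referenced to vehicle-exposed cells. Assay organism is a strain with a defined genetic change affecting cell-cycle control.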

[10] = NCI Yeast Anticancer Drug Screen. Data for the cln2 rad14 strain (AID 165);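 also: 0% = growth equal to vehicle treated cultures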; conditions: S. cerevisiae cln2 rad14 strain, stronger effect = higher value
Summary of the method: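 Relative to vehicle controls, growth inhibition of compound-treated cln2 rad14 yeast was recorded.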

[11] = NCI Yeast Anticancer Drug Screen. Data for the bub3 strain (AID 167); conditions: S. cerevisiae bub3 mutant strain, stronger effect = higher value
Summary of the method: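 Mutant yeast screening strain plus compound; vehicle-treated cultures serve as the 0% inhibition reference.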

[12] = NCI Yeast Anticancer Drug Screen. Data for the wt2 strain (AID 169); conditions: S. cerevisiae wt2 strain growth inhibition, stronger effect = higher value
Summary of the method: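 Values express reduction in yeast growth under compound treatment, referenced to vehicle-treated cells.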

[13] = NCI Yeast Anticancer Drug Screen. Data for the mlh1 strain (AID 171);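 also: 0% = growth of vehicle-treated control cultures of the same strain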; conditions: S. cerevisiae mlh1 strain growth inhibition, stronger effect = higher value
Summary of the method: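 Steps: expose the defined-mutant yeast strain to compound; expose a parallel culture to vehicle; measure growth; express compound effect as inhibition relative to the vehicle culture.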

[14] = NCI Yeast Anticancer Drug Screen. Data for the sgs1 strain (AID 173);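 also: 0% = growth of vehicle-only control cultures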; conditions: S. cerevisiae sgs1 mutant, stronger effect = higher value
Summary of the method: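 Treat defined-mutant yeast with compound; measure growth; calculate inhibition relative to vehicle-treated cells.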

[15] = NCI Yeast Anticancer Drug Screen. Data for the mlh1 rad18 strain (AID 175); conditions: S. cerevisiae mlh1 rad18 strain growth inhibition, stronger effect = higher value
Summary of the method: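 Test agents were incubated with a yeast strain of defined genotype (DNA damage repair defect). Inhibition of growth was derived by comparison with vehicle-exposed cultures.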

[16] = NCI Yeast Anticancer Drug Screen. Data for the rad18 strain (AID 177); conditions: S. cerevisiae rad18 mutant growth inhibition, stronger effect = higher value
Summary of the method: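 A genetically defined yeast mutant impaired in DNA damage repair was treated with test compounds, then its growth was measured against cultures receiving vehicle alone.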

[17] = at 5.0 µM (retest, dose inferred, filed as 0.5)
[18] = at 50.0 µM (retest, dose inferred, filed as 5.0)

Measured: growth inhibition

O=C1CSC(c2ccccc2)N1c1ccc(-c2ccc(-n3c(-c4ccccc4)nc4ccccc4c3=O)cc2)cc1 (stereo unspecified)
active: [8]; at 50.0 µM 91.1% | [11]; [18] 77% | [11]; at 50.0 µM 82.3% | [15]; [18] 83% | [15]; at 50.0 µM 82.7%
inactive: [1]; at 1.2 µM 0% | [1]; at 3.7 µM 1% | [1]; at 11.0 µM 3% | [1]; at 33.0 µM 6% | [1]; at 100.0 µM 38% | [2]; at 1.2 µM -2% | [2]; at 3.7 µM 0% | [2]; at 11.0 µM -2% | [2]; at 33.0 µM -19% | [2]; at 100.0 µM -7% | [3]; at 1.2 µM 3% | [3]; at 3.7 µM 9% | [3]; at 11.0 µM 15% | [3]; at 33.0 µM 20% | [3]; at 100.0 µM 24% | [4]; at 1.2 µM 0% | [4]; at 3.7 µM 1% | [4]; at 11.0 µM 0% | [4]; at 33.0 µM 22% | [4]; at 100.0 µM 64% | [5]; at 1.2 µM 0% | [5]; at 3.7 µM 1% | [5]; [17] -2% | [5]; at 11.0 µM 2% | [5]; at 33.0 µM 13% | [5]; [18] 44% | [5]; at 50.0 µM 57.1% | [5]; at 100.0 µM 43% | [6]; at 1.2 µM 0% | [6]; at 3.7 µM -1% | [6]; [17] -1% | [6]; at 11.0 µM 2% | [6]; at 33.0 µM 4% | [6]; [18] 27% | [6]; at 50.0 µM 30.7% | [6]; at 100.0 µM 40% | [7]; at 1.2 µM 1% | [7]; at 3.7 µM 7% | [7]; at 11.0 µM 14% | [7]; at 33.0 µM 36% | [7]; at 100.0 µM 44% | [8]; [17] 6% | [8]; [18] 45% | [9]; at 1.2 µM 5% | [9]; at 3.7 µM 3% | [9]; at 11.0 µM 6% | [9]; at 33.0 µM 6% | [9]; at 100.0 µM 10% | [10]; [17] 40% | [10]; [18] -1% | [10]; at 50.0 µM 36% | [11]; at 1.2 µM 2% | [11]; at 3.7 µM 5% | [11]; [17] 3% | [11]; at 11.0 µM 12% | [11]; at 33.0 µM 23% | [11]; at 100.0 µM 59% | [12]; at 1.2 µM 0% | [12]; at 3.7 µM -3% | [12]; at 11.0 µM -2% | [12]; at 33.0 µM 7% | [12]; at 100.0 µM 28% | [13]; at 1.2 µM -1% | [13]; at 3.7 µM -2% | [13]; at 11.0 µM -1% | [13]; at 33.0 µM 14% | [13]; at 100.0 µM 54% | [14]; at 1.2 µM 1% | [14]; at 3.7 µM 1% | [14]; at 11.0 µM 6% | [14]; at 33.0 µM 23% | [14]; at 100.0 µM 46% | [15]; [17] -20% | [16]; at 1.2 µM -1% | [16]; at 3.7 µM 2% | [16]; at 11.0 µM 8% | [16]; at 33.0 µM 15% | [16]; at 100.0 µM 20%

O=C(/C=C/c1ccsc1)c1cccs1
inactive: [1]; at 1.2 µM -16% | [1]; at 3.7 µM -18% | [1]; at 11.0 µM -9% | [1]; at 33.0 µM -12% | [2]; at 1.2 µM -33% | [2]; at 3.7 µM -41% | [2]; at 11.0 µM -35% | [2]; at 33.0 µM -35% | [2]; at 100.0 µM 17% | [3]; at 1.2 µM 5% | [3]; at 3.7 µM 11% | [3]; at 11.0 µM 21% | [3]; at 33.0 µM 54% | [4]; at 1.2 µM 3% | [4]; at 3.7 µM -2% | [4]; at 11.0 µM -4% | [4]; at 33.0 µM 10% | [5]; at 1.2 µM 21% | [5]; at 3.7 µM 19% | [5]; [17] -15% | [5]; at 11.0 µM 22% | [5]; at 33.0 µM 27% | [5]; [18] 11% | [5]; at 50.0 µM 46.6% | [6]; at 1.2 µM -3% | [6]; at 3.7 µM -7% | [6]; [17] 4% | [6]; at 11.0 µM -2% | [6]; at 33.0 µM 8% | [6]; [18] 11% | [6]; at 50.0 µM 19.9% | [7]; at 1.2 µM 3% | [7]; at 3.7 µM 0% | [7]; at 11.0 µM -8% | [7]; at 33.0 µM 9% | [8]; [17] -1% | [8]; [18] 33% | [8]; at 50.0 µM 66.6% | [9]; at 1.2 µM 4% | [9]; at 3.7 µM 14% | [9]; at 11.0 µM 3% | [9]; at 33.0 µM 5% | [10]; [17] 37% | [10]; [18] 42% | [10]; at 50.0 µM 4.55% | [11]; at 1.2 µM 1% | [11]; at 3.7 µM 28% | [11]; [17] -11% | [11]; at 11.0 µM 11% | [11]; at 33.0 µM 23% | [11]; [18] 66% | [11]; at 50.0 µM 15.2% | [12]; at 1.2 µM -24% | [12]; at 3.7 µM -36% | [12]; at 11.0 µM -31% | [12]; at 33.0 µM -29% | [13]; at 1.2 µM 6% | [13]; at 3.7 µM 3% | [13]; at 11.0 µM -8% | [13]; at 33.0 µM 25% | [14]; at 1.2 µM -15% | [14]; at 3.7 µM -23% | [14]; at 11.0 µM -24% | [14]; at 33.0 µM -17% | [15]; [17] -9% | [15]; [18] 69% | [15]; at 50.0 µM 44.6% | [16]; at 1.2 µM -3% | [16]; at 3.7 µM -5% | [16]; at 11.0 µM -12% | [16]; at 33.0 µM -6%
active: [1]; at 100.0 µM 82% | [3]; at 100.0 µM 95% | [4]; at 100.0 µM 92% | [5]; at 100.0 µM 92% | [6]; at 100.0 µM 98% | [7]; at 100.0 µM 87% | [9]; at 100.0 µM 84% | [11]; at 100.0 µM 97% | [12]; at 100.0 µM 85% | [13]; at 100.0 µM 96% | [14]; at 100.0 µM 83% | [16]; at 100.0 µM 84%
